# Laboratory results from PubChem BioAssay (NCI).
# This is part of a sample that, as a whole, favours compounds with a hit. Of some 83,000 tested, about 20% had one in any assay.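 A percent growth of 40 corresponds to 60% growth inhibition; 0 means no net growth; -100 means all cells died. Active threshold: below 10.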 Values without a mark were called inactive. Active and inactive are the calls of the source.
# Experiments:
# Test in all cases: NCI-60 one-dose screen, 48 h (100 = growth as untreated, 0 = no growth, -100 = all killed)
# Conditions in all cases: 10 µM unless noted
# [1] = tested on: SK-MEL-2 melanoma
# [2] = tested on: EKVX NSCLC
# [3] = tested on: SN12C renal
# [4] = tested on: UO-31 renal
# [5] = tested on: TK-10 renal
# [6] = tested on: ACHN renal
# [7] = tested on: CAKI-1 renal
# [8] = tested on: A498 renal
# [9] = tested on: CCRF-CEM leukemia
# [10] = tested on: MOLT-4 leukemia
SMILES,growth [1],growth [2],growth [3],growth [4],growth [5],growth [6],growth [7],growth [8],growth [9],growth [10]
Oc1cccc(Nc2nccc(-c3ccc4ccccc4c3)n2)c1,14.5%,50.5%,33.8%,34%,62%,37.6%,24%,71.2%,6.6% (active),
COc1cc(C#N)cc(OC)c1OCCN(CCOc1c(OC)cc(C#N)cc1OC)S(=O)(=O)c1ccc(C)cc1,75%,108%,111%,45.5%,140%,97.5%,109%,107%,103%,97.6%
O=S(=O)(Nc1ccc(Cl)cc1Cl)c1ccc(-c2cnc(C3CC3)o2)cc1,33.3%,38.1%,51.4%,53.7%,48.4%,53.6%,38.8%,-21% (active),18.6%,
Oc1ccc2c(=S)cc(-c3ccc(Br)cc3)oc2c1O,63.8%,87.9%,-4.08% (active),17.4%,103%,13.9%,65.8%,53.9%,5.37% (active),7.88% (active)
Nc1nc2c(c3ncccc13)C(c1cccc(Br)c1)Cc1ncccc1-2 (stereo not given),3.12% (active),41%,34.4%,33.8%,35.2%,43%,41.4%,-14.9% (active),8.84% (active),7.86% (active)
Cc1ccc(/C=C2\Oc3cc(OCC(=O)c4ccc(Cl)cc4)ccc3C2=O)cc1,79.2%,107%,116%,73.6%,130%,95.2%,101%,113%,176%,102%
COCCCNc1nc(NC(=O)c2ccc(F)cc2C)cc(-c2cccnc2)n1,95.6%,108%,91.1%,88.5%,111%,109%,99.1%,85.4%,96.5%,
CCOC(=O)C(CC)n1c(=O)c2cc(OC)c(OC)cc2c2cnc3[nH]ccc3c21 (stereo not given),103%,76.4%,64.9%,37%,74.2%,61.8%,59%,-9.97% (active),81.1%,
CC1(C)CC(=O)C(c2c(-c3ccccc3)[nH]c3[nH]c(=S)[nH]c(=O)c23)=C(O)C1,94.7%,89.8%,99%,90.9%,107%,97.3%,125%,100%,92%,
C(=N\Nc1nnn(Cc2ccccc2)n1)/c1ccccc1,34%,57.6%,67.5%,61.2%,76.6%,67.2%,95.2%,38.2%,35%,38.2%
Cc1nc2sc(C(=O)Nc3cccc4c3OCCO4)c(N)c2cc1C(C)O (stereo not given),17.1%,35.1%,40.4%,44.3%,55.7%,44.8%,40.9%,-4.54% (active),19.3%,28.2%
O=c1[nH]c(-c2ccccn2)nc2sc3c(c12)CCCCC3,74.4%,32.8%,51.2%,32.6%,49.5%,36.2%,38.5%,59.4%,26.7%,32.1%
CCOC(=O)C12CCCC1=CC(=O)CC2 (stereo not given),89.9%,111%,110%,85.3%,128%,106%,103%,110%,95.7%,94.6%
O=C1/C(=C/c2ccc(F)cc2)CN(C(=O)CCN2CCC(=NO)CC2)C/C1=C\c1ccc(F)cc1,-14% (active),-21.4% (active),-35.4% (active),-100% (active),-5.74% (active),-66.3% (active),-46.4% (active),24.9%,-18.3% (active),0.0352% (active)
CSc1nc2sc3c(c2c(=O)n1-c1ccc(C(C)C)cc1)CCC(=O)C3,63.8%,23.1%,6.68% (active),-67.2% (active),7.34% (active),-19.9% (active),-9.77% (active),96.3%,-11.8% (active),-12.6% (active)
CS(=O)CCCCCN=C=S (stereo not given),6.73% (active),12.8%,-17% (active),1.81% (active),-27.7% (active),-45.5% (active),-15.3% (active),-25.9% (active),-7.32% (active),-13% (active)
CC1CN(C(C)C)C(=S)N(c2ccccc2)C1=O (stereo not given),98.5%,88.6%,101%,84.6%,112%,100%,68.9%,101%,90.6%,90%
Cn1c2ccccc2c2c3c(c4c5ccccc5n(CCCCCC#N)c4c21)C(=O)N(O)C3=O,34.5%,88.2%,10.8%,2.03% (active),42.1%,-0.622% (active),-32.3% (active),-32% (active),3.22% (active),1.13% (active)
CCCCCCCCCCCCCC(=O)C(C)N (stereo not given),72.5%,5.65% (active),5.02% (active),64.9%,48.5%,39.2%,77.6%,11.3%,60.2%,46.8%
CC(=O)C1=C(O)C=C2Oc3c(C(=O)/C=C/c4c(Cl)cccc4Cl)c(O)c(C)c(O)c3[C@]2(C)C1=O,-49.1% (active),-0.577% (active),-30.9% (active),-28.6% (active),-30.8% (active),-15.3% (active),6.78% (active),-72.4% (active),-25.3% (active),-33% (active)
CCN(CC)c1ccc(/C=C/C2=[N+](C)c3ccccc3C2(C)C)cc1,-1.48% (active),0.0796% (active),1.41% (active),22.1%,28.7%,-1.03% (active),-8.77% (active),50.7%,7.5% (active),15.1%
CCN(C(=O)CN1CCN(c2cc3c(cc2F)c(=O)c(C(=O)O)cn3C2CC2)CC1)c1nc(-c2ccc(OC)cc2)cs1,79.2%,58.9%,9.96% (active),33%,77.2%,78%,75.7%,66.6%,61.2%,70.6%
COc1cc(NCCCCCN=C(N)NC(N)=NC(C)C)c2ncccc2c1,20.1%,42.2%,25.9%,76.7%,66.7%,105%,100%,110%,25.3%,27.9%
COc1ccc(/C=C2\CN(C(=O)CCN3CCC(=NO)CC3)C/C(=C\c3ccc(OC)cc3)C2=O)cc1,89.4%,28%,-52% (active),-87.7% (active),21.5%,-41.7% (active),11.3%,36.1%,0.63% (active),0.493% (active)
COCCOC(=O)C1=C(C)NC(=S)NC1c1ccc2c(c1)OCO2 (stereo not given),93%,105%,104%,87.8%,104%,106%,99.8%,96.1%,104%,96.9%
CS(=O)(CCCCN=C=S)=NC(=O)c1c(F)c(F)c(F)c(F)c1F (stereo not given),88.3%,99%,90.9%,90%,76.9%,49.6%,96.3%,88.8%,73.5%,82.5%
Nc1nc2ccc(-c3nc4ccc5[nH]ncc5c4c4c3CCC4)cc2s1,21.5%,19.4%,28.4%,14.7%,22.3%,17.7%,1.07% (active),-9.59% (active),17.3%,18.5%
C=C1CC2(OC1=O)C(=O)N(CCCCCCCCCCCCN1C(=O)C3(CC(=C)C(=O)O3)c3ccccc31)c1ccccc12 (stereo not given),73.3%,98%,53.1%,76.6%,96.1%,97.8%,80.2%,59.5%,4.77% (active),2.36% (active)
